Records with an inconclusive call do not appear. Active and inactive are the calls of the source. Calls follow the shape of the dose curve; as a rule, active = well fitted cell-killing curve with a large enough effect; inconclusive = small, poorly fitted or top-dose-only effect, or effect the other way; inactive = flat fitted curve, though single readings scatter.
Experiments:
Test in all cases: Primary qHTS to identify gynecologic anti-cancer compounds using libraries of approved drugs and bioactive compounds (AID 1345084); also: nearly all actives have a fitted effect of over 55% in size
Conditions in all cases: Gynecologic cancer cell panel viability, ATPlite luminescence, 48 h; series mostly up to 57.5 µM
OV90 = tested on: OV90
Procedure, shortened: (§1)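 Cell viability after 48 h drug treatment, ATPlite luminescence readout; five doses.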

PA-1 = tested on: PA-1
Procedure, shortened: as §1

SKOV3 = tested on: SKOV3
Procedure, shortened: as §1

Tov-21-G = tested on: Tov-21-G
Procedure, shortened: as §1

Tov112D = tested on: Tov112D
Procedure, shortened: as §1
% is scaled to controls: 0 for no effect and ±100 for the full control effect.

CC1C2=CC(=O)OC2(O)CC2C1C(O)CC1C(C)(CO)CCCC21C (stereo not given)
inactive: Potency (OV90) | Potency (PA-1) | Potency (SKOV3) | Potency (Tov-21-G) | Potency (Tov112D)

COC(=O)C1=COC(O[C@@H]2O[C@H](CO)[C@@H](O)[C@H](O)[C@H]2O)C2C(C)C(=O)CC12 (stereo not given in full)
inactive: Potency (OV90) | Potency (PA-1) | Potency (SKOV3) | Potency (Tov-21-G) | Potency (Tov112D)

C=C(C(=O)OC)[C@]12O[C@@](C)(CC[C@@]3(O)/C(=C\C)C(=O)O[C@]3(C)C[C@@H]1OC(=O)C(CO)CN1CCCC1C(=O)O)CC2=O (stereo not given in full)
inactive: Potency (OV90) | Potency (PA-1) | Potency (SKOV3) | Potency (Tov-21-G) | Potency (Tov112D)

CC(C)C1CCC(C(=O)N[C@@H](Cc2ccccc2)C(=O)O)CC1 (stereo not given in full)
inactive: Potency (OV90) | Potency (PA-1) | Potency (SKOV3) | Potency (Tov-21-G) | Potency (Tov112D)

COc1ccc(/C=C/C(=O)O[C@@H]2[C@@H](O[C@@H]3O[C@H](CO)[C@@H](O)[C@H](O)[C@H]3O)[C@@H](O)[C@H](O[C@H]3C4C=CO[C@@H](O[C@@H]5O[C@H](CO)[C@@H](O)[C@H](O)[C@H]5O)C4[C@@]4(CO)O[C@@H]34)O[C@H]2C)cc1 (stereo not given in full)
inactive: activity change, negative = cytotoxicity (OV90) 9.16% [at 11.6 µM] | activity change, negative = cytotoxicity (PA-1) -1.37% [at 11.6 µM] | activity change, negative = cytotoxicity (SKOV3) 1.14% [at 11.6 µM] | activity change, negative = cytotoxicity (Tov-21-G) 4.96% [at 11.6 µM] | activity change, negative = cytotoxicity (Tov112D) 0.569% [at 11.6 µM]

CC(C/C=C/C(C)(C)O)C1CCC(C)(O)C(O)C1 (stereo not given)
inactive: Potency (OV90) | Potency (PA-1) | Potency (SKOV3) | Potency (Tov-21-G) | Potency (Tov112D)

COc1ccc(OC2OC(CO[C@@H]3O[C@@H](C)[C@H](O)[C@@H](O)[C@H]3O)C(O)C(O)C2O)cc1OC (stereo not given in full)
inactive: Potency (OV90) | Potency (PA-1) | Potency (SKOV3) | Potency (Tov-21-G) | Potency (Tov112D)

COC(=O)C1=CO[C@@H](O[C@@H]2O[C@H](CO)[C@@H](O)[C@H](O)[C@H]2O)[C@@H]2[C@@H](CO)[C@@H](O)C(O)[C@H]12 (stereo not given in full)
inactive: Potency (OV90) | Potency (PA-1) | Potency (SKOV3) | Potency (Tov-21-G) | Potency (Tov112D)

CC1(C)C2CCC1(C)C(OC(=O)C(O)(CC(=O)O)CC(=O)O)C2 (stereo not given)
inactive: Potency (OV90) | Potency (PA-1) | Potency (SKOV3) | Potency (Tov-21-G) | Potency (Tov112D)

C[C@]1(OC(=O)/C=C/c2ccc(O)cc2)C[C@@H](O)[C@]2(O)C=CO[C@@H](O[C@@H]3O[C@H](CO)[C@@H](O)[C@H](O)[C@H]3O)C12 (stereo not given in full)
inactive: Potency (OV90) | Potency (PA-1) | Potency (SKOV3) | Potency (Tov-21-G) | Potency (Tov112D)

COc1cnc(-n2cnc(C)n2)c2[nH]cc(C(=O)C(=O)N3CCN(C(=O)c4ccccc4)CC3)c12
inactive: Potency (OV90) | Potency (PA-1) | Potency (SKOV3) | Potency (Tov-21-G) | Potency (Tov112D)

COc1ccc(-n2c(=O)[nH]c3cc(C(=O)NCc4ccc(Cl)cc4)sc3c2=O)nc1OC
inactive: Potency (OV90) | Potency (PA-1) | Potency (SKOV3) | Potency (Tov-21-G) | Potency (Tov112D)

C[C@@H]1O[C@@H](OC2C(O[C@H]3[C@H](O[C@H]4CC[C@@]5(C)C(CC[C@]6(C)C5CC=C5C7CC(C)(C)CC(O)[C@]7(C)CC[C@]56C)C4(C)C)O[C@H](C(=O)O)[C@@H](O)[C@@H]3O)OC(CO)C(O)C2O)[C@H](O)[C@H](O)[C@H]1O (stereo not given in full)
inactive: activity change, negative = cytotoxicity (OV90) 7.68% [at 11.6 µM] | activity change, negative = cytotoxicity (PA-1) 0.277% [at 11.6 µM] | activity change, negative = cytotoxicity (SKOV3) 6.34% [at 11.6 µM] | activity change, negative = cytotoxicity (Tov-21-G) 5% [at 11.6 µM] | activity change, negative = cytotoxicity (Tov112D) 11.6% [at 11.6 µM]

COC(=O)C[C@H]1C(C)(C)[C@H](OC(=O)C(C)C)C2CC3=C4CC(=O)O[C@@H](c5ccoc5)[C@]4(C)CCC3[C@@]1(C)C2=O (stereo not given in full)
inactive: Potency (OV90) | Potency (PA-1) | Potency (SKOV3) | Potency (Tov-21-G) | Potency (Tov112D)

O=C(OC[C@H]1O[C@@H](Oc2ccccc2CO)[C@H](O)[C@@H](O)[C@@H]1O)c1ccccc1
inactive: Potency (OV90) | Potency (PA-1) | Potency (SKOV3) | Potency (Tov-21-G) | Potency (Tov112D)

CC(C)[C@@](O)(c1ccc2cc(OC(F)F)c(OC(F)F)cc2c1)c1cn[nH]n1
inactive: Potency (OV90) | Potency (PA-1) | Potency (SKOV3) | Potency (Tov-21-G) | Potency (Tov112D)

COc1ccnc2[nH]cc(C(=O)C(=O)N3CCN(C(=O)c4ccccc4)CC3C)c12 (stereo not given)
inactive: Potency (OV90) | Potency (PA-1) | Potency (SKOV3) | Potency (Tov-21-G) | Potency (Tov112D)

Oc1ccc2c(-c3c(-c4ccccn4)nn4c3CCC4)ccnc2c1
inactive: Potency (OV90) | Potency (PA-1) | Potency (SKOV3) | Potency (Tov-21-G) | Potency (Tov112D)

N#CC1C(=O)N=C(c2cc(Cl)ccc2O)C=C1c1cc(OCc2ccccc2)cc(OCc2ccccc2)c1 (stereo not given)
inactive: Potency (OV90) | Potency (PA-1) | Potency (SKOV3) | Potency (Tov-21-G) | Potency (Tov112D)

CC1(C)CCC2(C(=O)O)C(O)CC3(C)C(=CCC4C5(C)CCC(OC6OC(CO)C(O)C(O)C6OC6OC(CO)C(O)C(O)C6OC6OCC(O)(CO)C6O)C(C)(C)C5CCC43C)C2C1 (stereo not given)
inactive: activity change, negative = cytotoxicity (OV90) -4.37% [at 11.6 µM] | activity change, negative = cytotoxicity (PA-1) -4.82% [at 11.6 µM] | activity change, negative = cytotoxicity (SKOV3) 9.15% [at 11.6 µM] | activity change, negative = cytotoxicity (Tov-21-G) -4.95% [at 11.6 µM] | activity change, negative = cytotoxicity (Tov112D) 1.07% [at 11.6 µM]
